# USP30 block = inhibitors of human USP30 deubiquitinase; Q70CQ3; purified USP30, Ub-rhodamine cleavage fluorescence; inhibition, % at 25 µM; actives 5.3% (n = 47,000); AID 1645860
# USP28 block = inhibitors of human USP28 deubiquitinase; purified USP28, Ub-rhodamine cleavage fluorescence, 30 min; inhibition, % at 25 µM; actives 3% (n = 47,000); AID 1645857
# USP17 inh = inhibitors of human USP17 deubiquitinase | inhibition, % at 50 µM | actives 6.5% (n = 47,000) | A8MUK1 | purified USP17, Ub-rhodamine cleavage fluorescence, 3 h
# Target sequence (A8MUK1 whole entry, looked up): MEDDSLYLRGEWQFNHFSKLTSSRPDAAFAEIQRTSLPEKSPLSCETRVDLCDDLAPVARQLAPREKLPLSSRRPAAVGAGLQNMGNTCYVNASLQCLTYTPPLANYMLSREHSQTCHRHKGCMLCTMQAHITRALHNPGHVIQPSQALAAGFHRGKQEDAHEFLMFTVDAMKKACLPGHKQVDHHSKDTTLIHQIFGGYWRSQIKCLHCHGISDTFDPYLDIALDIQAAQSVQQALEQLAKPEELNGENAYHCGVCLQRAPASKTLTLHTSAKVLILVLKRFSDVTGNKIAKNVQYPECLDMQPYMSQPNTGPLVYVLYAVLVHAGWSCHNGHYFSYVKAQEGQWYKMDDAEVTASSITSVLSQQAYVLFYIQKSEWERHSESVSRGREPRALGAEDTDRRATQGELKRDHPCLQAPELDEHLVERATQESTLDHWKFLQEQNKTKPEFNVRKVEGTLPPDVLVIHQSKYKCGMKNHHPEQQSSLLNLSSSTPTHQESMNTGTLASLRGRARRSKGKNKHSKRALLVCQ
# USP8 inh = inhibitors of human USP8 deubiquitinase; actives 4.2% (n = 47,000); inhibition, % at 20 µM; purified USP8, Ub-rhodamine cleavage fluorescence, 30 min; P40818
# USP10 block = blocks human USP10 ubiquitin-rhodamine cleavage. Q14694. purified USP10, Ub-rhodamine fluorescence, 60 min. inhibition, % at 20 µM. actives 1.1% (n = 47,000). AID 1645856
# Numbers stand for hits; - = inactive; . = no result shown. The list is not random: actives were taken first. Their share in the collection is about 14%. Cut-off read from the data, not from the text of the source: active = inhibition above about 30%; inactive = the rest.
SMILES,USP30 block,USP28 block,USP17 inh,USP8 inh,USP10 block
O=S1(=O)CCN(CC2CCCO2)c2c(Oc3ccc(F)cc3)nc(F)c(Cl)c21 (centres undefined),-,-,34,70,-
COC(=O)c1c(-c2c(Cl)cccc2Cl)noc1/C=C/Nc1ccc(C(=O)O)cc1,-,31,-,-,-
Cc1cccnc1CN1CCCC(c2cnc(Nc3cnccn3)cn2)C1 (centres undefined),-,-,-,-,-
CCCn1nnc2cc(S(=O)(=O)N3CCCCC3C(=O)O)ccc21 (centres undefined),-,-,-,-,-
COC(=O)c1ccc(NC(=O)c2cccc3c2SCCC3=O)cc1,-,-,36,-,-
O=C(CC1C(=O)Nc2nc(-c3ccccc3)nn21)Nc1cccc2ccccc12 (centres undefined),-,-,84,41,-
c1ccc(Cn2cc(-c3noc(-c4ccco4)n3)nn2)cc1,-,-,-,-,-
O=C(CCCn1c(=O)c2ccccc2n(Cc2cc(=O)n3ccccc3n2)c1=O)NCc1ccco1,-,-,-,-,-
CCCn1c(=O)c2cc(C(=O)Nc3ccccc3)nn2c2ccccc21,-,-,31,-,-
Cc1cn[nH]c1C1CCCCN1C(=O)C(C)(C)n1cncn1 (centres undefined),-,-,-,-,-
O=C(Cn1c(=O)n(C2CCCCC2)c(=O)c2ccccc21)N1CCCc2ccccc21,-,-,-,-,-
Cc1ccc(C)c(Cn2nnc3c(=O)[nH]c(C4CCN(S(=O)(=O)c5ccc(S(=O)(=O)NC6CCCCC6)cc5)CC4)nc32)c1,-,-,-,-,-
COc1ccc(CC(=O)N2CC(=O)Nc3ccc(Br)cc3C2c2ccccc2)cc1 (centres undefined),38,-,-,-,-
COc1cc(-c2ccno2)ccc1S(=O)(=O)Nc1ccccc1Cl,-,60,-,-,-
O=C(NCc1ccco1)c1cccnc1-c1nc2ccccc2s1,-,-,-,33,-
Cc1nn(-c2ccccc2)c2nc(C(F)(F)F)[nH]c(=O)c12,.,.,-,-,-
CC1CCC(NC(=O)c2cn(C)c3ccc(S(=O)(=O)N4CCOCC4)cc3c2=O)CC1 (centres undefined),-,-,-,-,-
Cc1ccc(C)c(NC(=O)CSc2cc(N3CCCCC3)ncn2)c1,41,-,-,-,-
CS(=O)(=O)c1ccc(-c2nnc(NC(=O)c3ccco3)o2)cc1,-,-,-,-,-
O=C(c1ccccc1)c1c[nH]c2cc3c(cc2c1=O)OCO3,-,-,-,50,-
O=C(Nc1ccc2c(N3CCOCC3)ncnc2c1)c1c(F)cccc1F,-,-,-,-,-
N#C/C(=C\c1ccc(C(F)(F)F)cc1)c1c[nH]c2ccccc12,-,-,32,-,-
COc1cc(OC)cc(C(=O)Nc2cc(-c3cccnc3)no2)c1,-,-,-,-,-
O=C(CC1C(=O)Nc2nc3ccccc3n21)Nc1cccc2ccccc12 (centres undefined),46,-,-,55,54
Cc1ccc(NC(=O)Cn2c(=O)n(CCC(=O)NCCc3ccc(Cl)cc3)c(=O)c3ccccc32)cc1,-,-,-,-,-
SMILES,USP30 block,USP28 block,USP17 inh,USP8 inh,USP10 block
CCN(Cc1ccccc1)S(=O)(=O)c1ccc(C(=O)Nc2sccc2C(N)=O)cc1,.,.,42.8,-,-
COc1ccccc1CC(=O)N1CCC(c2nc3ccncc3n2C)C1 (centres undefined),-,-,-,-,-
Cc1ccc(CCNC(=O)CSc2nnc(-c3ccncc3)o2)cc1,-,-,-,-,-
Cn1nc(-c2nc(Cc3ccccc3)no2)c2c1CCN(C(=O)c1ccncc1)C2,-,-,-,-,-
COc1cccc(-c2cn3c(-c4ccccc4)c(-c4ccccc4)nc3n2-c2ccccc2)c1,-,-,-,77,-
Cn1c(=O)[nH]c(=O)c2c1nc(NCc1ccco1)n2CCO,-,-,-,-,-
COC(=O)c1ccc(Nc2c(C#N)cnc3ccc(Cl)cc23)cc1,33,-,-,-,-
COc1ccc(-c2onc(C)c2C)cc1S(=O)(=O)Nc1ccc(-c2ccno2)cc1,-,-,-,-,-
COc1ccc(Cl)cc1NC(=O)C(C)N1CCc2cc(OC)c(OC)cc2C1 (centres undefined),-,-,-,-,-
CC1(C)Cc2c(sc3nc(SCc4ccccc4)nc(SCC(=O)Nc4ccccc4)c23)CO1,-,-,-,-,-
CC(NC(=O)c1ccc(-c2nnc(-c3ccccc3)o2)cc1)c1ccc(S(C)(=O)=O)cc1 (centres undefined),41,-,71,-,-
CS(=O)(=O)N1CCCc2cc(C(=O)Nc3ccc4c(c3)OCO4)ccc21,-,85,-,-,-
COc1ccc(OC)c(-c2nc3sc4c(c3c(=O)[nH]2)CCCC4)c1,-,-,-,-,-
CN(CCCNC(=O)c1cccc2c1SCCC2=O)c1ccccc1,-,-,54,40,-
O=S(=O)(c1cccc2cccnc12)N1CCCn2c(nc3ccccc32)C1,-,-,-,-,-
CC(=O)c1sc(NC(=O)COc2ccc(N(C)S(=O)(=O)c3ccc(C)cc3)cc2)nc1C,-,-,-,-,-
O=S(Cc1cc(N2CCOCC2)nc(-c2ccccc2)n1)c1ccc(Cl)cc1 (centres undefined),-,-,-,-,-
Cc1cc(F)ccc1S(=O)(=O)Nc1ccc(C(=O)N2CCCCC2)cc1,-,-,-,-,-
COc1ccc(COC(=O)NC2CCN(S(=O)(=O)c3ccc(OC)cc3)CC2)cc1,-,-,-,-,-
O=c1[nH]c(C2CCN(S(=O)(=O)c3ccc(S(=O)(=O)NC4CCCCC4)cc3)CC2)nc2c1nnn2Cc1c(Cl)cccc1Cl,50,49,-,40,42
Brc1ccc2nc(Nc3cccc4ccccc34)nc(-c3ccccc3)c2c1,-,-,-,-,-
COc1ccc(C(=O)CSc2ccc3nnc(CCNC(=O)c4ccc(OC)cc4)n3n2)cc1,43,-,59,-,-
O=C(O)c1cccc(NC(=O)C2c3ccccc3Oc3ccccc32)c1,-,-,-,-,-
CC(C)Cc1nc2sc3c(SCc4ccc(Cl)cc4)ncnc3c2c2c1COC(C)(C)C2,33,-,-,-,-
Cc1cc2nc(C)c(C/C=C/c3ccccc3)c(=O)n2[nH]1,35,-,-,-,-
SMILES,USP30 block,USP28 block,USP17 inh,USP8 inh,USP10 block
Cc1ccc(C(=O)Nc2ncn(CC(=O)Nc3ccccc3)n2)cc1,41,-,-,-,-
CC(C)(C)n1ncc2c(=O)n(CC(=O)OCc3ccccc3)cnc21,.,.,-,-,-
COc1ccc(OC)c(C(=O)CSc2nc3nc(C)c(Br)cc3[nH]2)c1,-,-,50,-,-
Oc1ccc(-c2nc3c4cnn(-c5ccc(Cl)cc5)c4ncn3n2)cc1,.,.,32.3,-,-
COc1cc(NC(=O)c2cc(-c3ccncc3)n(-c3ccc(F)cc3)n2)cc(OC)c1,-,71,-,-,-
CCOC(=O)CSc1nnc(-c2cnn(-c3ccccc3)c2N)o1,-,-,58,-,-
CCc1nc(N2CCCC2=O)sc1C(=O)Nc1cccc(C(C)=O)c1,-,52,-,-,-
O=C(Nc1cnc2ccccc2c1)Nc1ccccc1Cl,.,.,55,-,-
CNC(=O)N1CCC(c2cc(OCc3ccccc3)no2)CC1,-,-,-,-,-
Cn1c(=O)c2c(nc(N3CCOCC3)n2CCSc2nnnn2-c2ccccc2)n(C)c1=O,-,-,-,-,-

# High-throughput results from PubChem BioAssay.
